Screening results as filed in PubChem.
A selection: hits, their analogues and other compounds. The true share with any hit is near 0.5%.
EPAC2 agonist: EPAC2 (human) agonism | EPAC2 activation, biochemical qHTS; response scale: 100% = 6.5 mM cAMP response | 360,000 tested, 0.079% active | Q8WZA2 | Potency, µM (top dose mostly 154 µM), for inactives: at the top dose activation, most hits filed as activators; also: potency is read from the fitted curve at half-maximal effect; nearly all actives have a fitted effect of over 50% in size
Target sequence (Q8WZA2 whole entry, looked up): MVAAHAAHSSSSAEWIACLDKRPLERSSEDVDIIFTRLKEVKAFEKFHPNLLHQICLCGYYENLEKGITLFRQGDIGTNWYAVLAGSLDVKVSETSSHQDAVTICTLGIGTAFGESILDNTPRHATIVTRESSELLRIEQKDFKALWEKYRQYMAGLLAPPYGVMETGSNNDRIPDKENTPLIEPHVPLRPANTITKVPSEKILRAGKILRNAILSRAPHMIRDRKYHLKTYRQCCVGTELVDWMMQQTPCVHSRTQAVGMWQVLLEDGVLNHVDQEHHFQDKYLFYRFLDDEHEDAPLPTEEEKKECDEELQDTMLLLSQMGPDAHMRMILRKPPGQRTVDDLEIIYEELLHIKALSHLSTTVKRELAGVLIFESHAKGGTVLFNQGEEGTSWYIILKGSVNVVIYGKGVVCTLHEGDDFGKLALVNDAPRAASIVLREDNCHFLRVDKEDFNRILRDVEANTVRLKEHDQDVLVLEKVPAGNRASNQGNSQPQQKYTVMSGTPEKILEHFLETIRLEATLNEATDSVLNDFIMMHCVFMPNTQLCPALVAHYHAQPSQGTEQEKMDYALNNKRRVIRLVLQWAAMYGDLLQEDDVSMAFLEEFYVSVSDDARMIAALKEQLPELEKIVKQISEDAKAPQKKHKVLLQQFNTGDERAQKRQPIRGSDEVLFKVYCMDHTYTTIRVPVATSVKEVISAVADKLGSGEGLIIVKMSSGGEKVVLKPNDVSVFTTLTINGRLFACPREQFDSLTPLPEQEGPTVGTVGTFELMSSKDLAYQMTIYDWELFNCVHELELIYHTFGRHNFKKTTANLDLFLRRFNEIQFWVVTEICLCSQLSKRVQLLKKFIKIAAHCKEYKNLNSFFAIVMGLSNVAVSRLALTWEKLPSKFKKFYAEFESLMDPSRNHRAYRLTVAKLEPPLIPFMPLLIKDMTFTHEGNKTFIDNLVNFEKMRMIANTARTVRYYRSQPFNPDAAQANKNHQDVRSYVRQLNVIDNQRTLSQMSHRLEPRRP
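Compounds were added across a concentration range to EPAC2 (100 nM), RAP1B-BODIPY-GDP (250 nM) and GDP (50 uM). After 5 min at room temperature, fluorescence was recorded at 5-min intervals for 30 min.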
EPAC1 ag: agonists of human EPAC1; O95398; EPAC1 agonist qHTS, biochemical assay; response scale: 100% = response to 6.5 mM cAMP; Potency, µM (series often up to 154 µM), inactives show at the top dose activation, hits mostly activators; 360,000 tested, 0.073% active; also: potency is read from the fitted curve at half-maximal effect; nearly all actives have a fitted effect of over 60% in size
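EPAC1 100 nM, Rap1B–BODIPY-GDP 250 nM, unlabeled GDP 50 uM; compound titration; 5 min RT; kinetic read ex480/em540 at 5-min intervals ×30 min; data normalized to 6.5 mM cAMP agonist control.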
PTHR1 agonist: activates the human parathyroid hormone receptor PTHR1 | 410,000 tested, 0.075% active | HEK293 GP2 PTHR1 cells, GloSensor cAMP luminescence, 1 h | AID 743266 | Potency, µM (titrated, usually from 115 µM), for the others: at the highest dose activation, hits mostly activators | Q03431; also: potency is read from the fitted curve at half-maximal effect; nearly all actives have a fitted effect of over 55% in size
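HEK-293-derived GP2 cells expressing PTHR1 and a GloSensor cAMP reporter, 3,000/well, plated overnight, given luciferin plus IBMX (each 0.5 mM as added) for 1 h at 37 °C, then compound for 1 h at 37 °C. Luminescence was read after 15 min at room temperature.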
TSHR antag: human thyrotropin receptor antagonism. TSHR-expressing cells, TSH-stimulated cAMP HTRF, 2 h; active compounds read low. activity change, negative = inhibition, % at 11.5 µM. 330,000 tested, 0.2% active;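 active = activity change below a set negative limit, meaning inhibition stronger than a set level, cut at about -70% in these data; inconclusive = activity change between two set negative limits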; also: % is scaled to controls: 0 for no effect and ±100 for the full control effect
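TSHR-expressing cells, 200/well, pre-treated with compound, then stimulated with EC80 TSH (4nM final) for 2 hours at 37 deg C. cAMP measured by competitive HTRF: anti-cAMP cryptate antibody in lysis buffer plus cAMP-d2, read after 30 minutes at room temperature.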
EPAC1 antagonist: blocks human EPAC1 exchange factor; Potency, µM (titrated, usually from 115 µM), for inactives: at the highest dose activity change, negative = inhibition, usual class: inhibitors; 360,000 tested, 0.14% active; AID 720709; O95398; EPAC1 GEF assay, Rap1b-BODIPY-GDP exchange fluorescence;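 also: potency is read from the fitted curve at half-maximal effect; plate controls were vehicle for no effect and positive control for full effect; nearly all actives have a fitted effect of over 50% in size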
EPAC2 antagonist: EPAC2 (human) antagonism. Q8WZA2. EPAC2 GEF exchange of Rap1B-BODIPY-GDP, fluorescence. Potency, µM (titrated, usually from 114 µM), for the others: at the top dose activity, negative = inhibition, actives largely listed as inhibitors. 360,000 tested, 0.18% active; also: potency is read from the fitted curve at half-maximal effect; % is scaled to controls: 0 for no effect and ±100 for the full control effect; nearly all actives have a fitted effect of over 45% in size
* marks the source's active call; other numbers are inactive results; i = inactive; u = inconclusive; x = no result given; [ ] = dose if it differs, or a comment. Unless noted, calls follow the shape of the dose curve; as a rule, active = well fitted curve in the direction sought with a large enough effect; inconclusive = small, poorly fitted or top-dose-only effect, or another doubt; inactive = no such curve, though single readings can be large; an effect the other way counts as inactive or inconclusive.

SMILES | EPAC2 agonist | EPAC1 ag | PTHR1 agonist | TSHR antag | EPAC1 antagonist | EPAC2 antagonist
COc1ccc(/C=C2\SC(=S)N(CCC(=O)N3CCCCC3)C2=O)cc1 | -4% | 3% | i | -6 | -12% | -4%
CC(C)(C)C1CCc2c(sc(NC(=O)C3CC=CCC3C(=O)O)c2C#N)C1 (stereo not drawn) | -4% | -15% | -19% | -15 | -29% | -1%
CC(=O)N1c2ccc(S(=O)(=O)NCCC(=O)Nc3cccc(Cl)c3)cc2CC1C (stereo not drawn) | 5% | 0% | -2% | -126* | -18% | -8%
CC(Oc1ccc(Cl)cc1Cl)C(=O)Nc1ccncc1 (stereo not drawn) | 1% | -3% | -13% | -22 | 5% | 1%
Cc1ccc(-c2cc(NC(=O)c3ccccc3Cl)on2)cc1 | x | x | -32% | x | x | x
Cc1nc(CC(=O)N/N=C/c2ccc(OCC(=O)O)cc2)cs1 | -3% | -10% | 14% | 35 | 13% | 2%
CCOc1ccc(C2c3c(oc4ccc(C)cc4c3=O)C(=O)N2CCCN(C)C)cc1 (stereo not drawn) | x | x | 28% | x | x | x
COc1cc2c(cc1OC)C(=O)C(Br)CC2 (stereo not drawn) | 11% | -7% | -36% | x | 45µM* | 28µM*
COC(=O)C1=NN(c2ccc(C)cc2)C2(S1)SC(C(C)=O)=C(C)N2c1ccccc1 (stereo not drawn) | 7% | 4% | -24%[57.5 µM] | -15 | 5% | 3.2µM*
CNc1ccc(/C=C(\CCC(=O)O)c2nc3ccccc3s2)cc1[N+](=O)[O-] | 5% | u | i | -13 | 45µM* | -7%
Cc1cc2ccccn2c1C(=O)c1ccc(Cl)c([N+](=O)[O-])c1 | 3% | 4% | -23% | -25 | -10% | 11µM*
CC[n+]1c(/C=C/C=C/N(C(C)=O)c2ccccc2)sc2cc(OC)ccc21 | u | 100µM* | -4% | 9 | 141% | 46%
Cc1ccc(C)c2nc3sc(C(=O)N4CCCc5ccccc54)c(N)c3cc12 | 112µM* | u | 0%[57.5 µM] | -12 | -18% | 68%
COc1cc2c(c(OC)c1OC)C(c1ccccc1C)CC(=O)O2 (stereo not drawn) | 12% | 3% | i | 15 | -12% | u
Cc1cc(C)c2c(N)c(C(=O)Nc3c(C)n(C)n(-c4ccccc4)c3=O)sc2n1 | 3% | -2% | i | -2 | 8% | -7%
O=C(c1ccccc1)c1ccc2ccccc2c1 | 18% | 12% | -24% | x | 6% | u
CCCN1C(=O)c2ccccc2NC1c1ccc(OC)c(CSc2ccccn2)c1 (stereo not drawn) | 2% | -7% | i | -9 | u | 14µM*
Cc1ccc(C(=O)CCS(=O)(=O)c2ccc(Br)cc2)cc1 | -1% | 15% | i | -10 | -14% | 5%
CCCCc1nc(SCCOC)c2c(=O)n(C)c(=O)n(C)c2n1 | 11% | -3% | i | -10 | -15% | 18µM*
O=S(=O)(O)c1cc(O)c2c(O)c(N=Nc3cc(Cl)ccc3O)c(S(=O)(=O)O)cc2c1 | -11% | 1% | -18% | -3 | u | 28µM*
COc1ccc(-n2c3c(cc(-c4nc(-c5ccc(Cl)cc5)cs4)c2=O)C(=O)CC(C)(C)C3)cc1Cl | x | x | -8% | x | x | x
CCCCCCCCN1C(=O)[C@H](CC(=O)N2CCN(C(=O)c3ccco3)CC2)C[C@@]2(C(=O)OC)CC(C)(C)CC=C12 | -15% | -27% | -39% | x | -18% | u
CC(=O)c1ccc2c(c1)C1C=CCC1C(C(=O)O)N2 (stereo not drawn) | 3% | 0% | -7% | 36 | 50µM* | 4%
O=C(CN1CCCCCC1)Nc1ccccc1Oc1ccccc1 | 16% | 6% | i | -8 | -11% | 40µM*
COc1ccccc1/C=C/C=c1\sc2nc(=O)c(Cc3ccccc3)nn2c1=O | u | 8% | -33% | 3 | 35µM* | 6%
SMILES | EPAC2 agonist | EPAC1 ag | PTHR1 agonist | TSHR antag | EPAC1 antagonist | EPAC2 antagonist
COCCCn1c(=O)c2sccc2n(Cc2cccc(C)c2)c1=O | 7% | 11% | -16% | -131* | -3% | -4%
N#Cc1c(-c2ccccc2)nc(SCC(=O)Nc2ccc(OC(F)(F)Cl)cc2)[nH]c1=O | -6% | -5% | i | -10 | u | 35µM*
Cc1cccc(NC(=O)C(=O)NNC(=O)c2ccc(C(C)(C)C)cc2)c1 | -10% | -19% | -25% | 1 | u | 53%
CCCCn1c(N)c(N(CC(C)C)C(=O)C2CCN(S(=O)(=O)c3ccc(C)c(C)c3)CC2)c(=O)[nH]c1=O | -7% | -11% | -1% | 15 | 50µM* | 29%
COc1ccc(C)cc1NC(=O)c1ccccc1NS(=O)(=O)c1ccc(Cl)s1 | 2% | -8% | -49% | -76* | -14% | 32µM*
Cc1ccc(S(=O)(=O)N2[C@@H](c3ccc(Cl)cc3)C(C(=O)O)=CC[C@H]2c2ccc(C(C)C)cc2)cc1 | -7% | -13% | -33% | -6 | 50µM* | u
CN1/C(=C\C=C2/SC(=S)N(CC(=O)O)C2=O)C(C)(C)c2ccccc21 | 112µM* | 63µM* | -21% | -13 | 1% | 47%
CC1=C(C(=O)OCc2ccccc2)C(c2ccc(C(C)(C)C)cc2)NC(=O)N1CCCCCC(=O)O (stereo not drawn) | -10% | -6% | -82% | -3 | -16% | 16µM*
CC(=O)c1cc(O)c2ccccc2c1O | 4% | -3% | -28% | -11 | -24% | -5%
COc1ccc(Cc2ccccc2C(=O)O)cc1 | 2% | 3% | -10% | x | -2% | 6%
Cc1ccc(C(=O)NCC2CCCN2S(=O)(=O)c2ccc(C)cc2)cc1 (stereo not drawn) | 4% | 6% | -10% | -6 | -4% | -14%
O=C(O)c1ccc(NC2=C(Cl)C(=O)c3ccccc3C2=O)cc1 | 17% | 4% | -35% | -87* | 6% | -5%
CCOc1ccc(/C=N/NC(=O)CSc2n[nH]c(=O)[nH]c2=O)cc1OC | -2% | -14% | i | -5 | -1% | 6%
CCCCCNC(=O)C(c1cc2ccccc2o1)n1c(=O)c(-c2ccco2)nc2ccccc21 (stereo not drawn) | -18% | -27% | 0% | x | 56µM* | u
CCc1oc2ccccc2c1C(=O)c1cc(Br)c(O)c(Br)c1 | -11% | -11% | -30% | -70* | u | 10µM*
O=C1c2ccccc2C(c2nnnn2Cc2ccccc2)N1Cc1ccc(F)cc1 (stereo not drawn) | 1% | -2% | -91% | x | -5% | 6%
